Source: PubChem BioAssay (NCI)
This is part of a sample that, as a whole, favours compounds with a hit. Of some 83,000 tested, about 20% had one in any assay.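 Method: cells in 96-well plates; compound added at one concentration; 48 h incubation; percent growth measured; values under 10 scored active.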 Calls of active or inactive are those of the source.

tested on: MDA-MB-468 breast; assay: NCI-60 one-dose screen, 48 h (100 = growth as untreated, 0 = no growth, -100 = all killed); settings: 10 µM unless noted

Row | Compound | growth
1 | CCCCCCCCCCC[C@@H](C[C@H]1OC(=O)[C@H]1CCCCCC)OC(=O)[C@@H](CC(C)C)NC=O | 101% (inactive)
2 | CNc1ccc2c(c1)c1ccccc1n2C | 102% (inactive)
3 | CC(C)CC(=O)Nc1n[nH]c2c1CN(C(=O)C1CCN(C)CC1)C2(C)C | -44.3% (active)
4 | O=C1C=Cc2ccccc2/C1=C/c1nc(-c2ccccc2)oc1O | 88.6% (inactive)
5 | COc1cccc(-c2nn(-c3ccccc3)cc2-c2ccnc(NCCCNC(=O)c3ccccc3)c2)c1 | 15.2% (inactive)
6 | COc1ccc(-c2nc3sc(-c4ccccc4)c(-c4ccccc4)n3c2/C=C/C(=O)c2ccccn2)cc1 | 60% (inactive)
7 | Cc1cc(NS(=O)(=O)c2ccccc2)c(OS(=O)(=O)c2ccccc2)cc1C | 102% (inactive)
8 | CC(=O)Nc1ccc(S(=O)(=O)Nc2cccc(-c3nc(-c4ccc(NC(=O)c5cccnc5)cc4Cl)no3)c2)cc1 | 18.4% (inactive)
9 | COc1ccc2c(c1)NC1=C(C(=O)OC1)C2c1cc(OC)c2c(c1)OCO2 (stereo not given) | -5.15% (active)
10 | Cc1c(C(=O)/C=C/Nc2c(Cl)cc(S(N)(=O)=O)cc2Cl)sc2nc3ccccc3n12 | 102% (inactive)
11 | CCN1CCCC(Nc2cc(C)nc(/N=C(/N)Nc3ccc(Cl)c(Cl)c3)n2)C1 (stereo not given) | -83.3% (active)
12 | COc1ccc(Cn2nc3c(c2-c2cc(OC)c(OC)c(OC)c2)-c2oncc2CC3)cc1 | 27.8% (inactive)
13 | O=S(=O)(O)CCl | 108% (inactive)
14 | Cc1[nH]c(C(=O)Nc2ccc(C(=O)NCC3CCNCC3)cc2OC(C)C)c(Cl)c1Cl | 21.5% (inactive)
15 | Nc1c(C(=O)c2ccccc2)nnc2ncnn12 | 99.7% (inactive)
16 | O=C(CO[N+](=O)[O-])Nc1ccc(C(=O)/C=C/c2ccc(Cl)cc2)cc1 | 48.7% (inactive)
17 | O=C1/C(=C/c2ccc([N+](=O)[O-])o2)Oc2ccc(Br)cc21 | 65.3% (inactive)
18 | COc1cnc2c(c1)C(=O)c1c-2n(CCCNCC2CC2)c(=O)c2cc(F)ccc12 | -38.4% (active)
19 | CCOc1c(Br)cc(C2C(C(=O)OC)=CN(C)C=C2C(=O)OC)cc1OC | 0.386% (active)
20 | COC(=O)[C@@]1(C)CC[C@]2(C)CC[C@]3(C)C(=CC(=O)[C@@H]4[C@@]5(C)Cc6c(n(CC#CCN7CCN(C)CC7)c7ccccc67)C(C)(C)[C@@H]5CC[C@]43C)[C@@H]2C1 | 69.1% (inactive)

Row | Compound | growth
21 | N#C/C(=C\c1ccc([N+](=O)[O-])s1)c1nc2cc(Cl)ccc2s1 | 93.7% (inactive)
22 | CN(C)c1ccc(N=Nc2ccc(Br)cn2)c(O)c1 | -6.7% (active)
23 | CC(C)=CCC[C@](C)(O)[C@H]1CC[C@]2(C)[C@@H]1CC[C@@H]1[C@@]3(C)C/C(=C/c4ccco4)C(=O)C(C)(C)[C@@H]3CC[C@]12C | 111% (inactive)
24 | COc1cc(/C=C2\CN(C)CC3=C2Nc2nc(SC)[nH]c(=O)c2C3c2cc(OC)c(OC)c(OC)c2)cc(OC)c1OC (stereo not given) | 39.5% (inactive)
25 | C=CCn1c(=O)c2cnc(Nc3ccc(N4CCN(C)CC4)cc3)nc2n1-c1cccc(C(C)(C)O)n1 | -0.604% (active)
26 | CC(C)(C)n1cc(-c2ccnc(NCCNS(=O)(=O)c3ccc(O)cc3)c2)c(-c2cccc(O)c2)n1 | 91.8% (inactive)
27 | COc1ccc(C(=O)CSc2nc(-c3cc(OC)ccc3OC)cc(-c3ccc(OC)cc3)c2C#N)cc1 | 105% (inactive)
28 | CCCC(C)c1cc(Cc2cc(Cl)cc(Cl)c2O)c(O)c(Cc2cc(Cl)cc(Cl)c2O)c1 (stereo not given) | -1.2% (active)
29 | O=C(N/N=C/c1ccc([N+](=O)[O-])s1)c1[nH]c2ccc(Br)cc2c1-c1ccccc1 | 24.8% (inactive)
30 | Oc1cccc(Nc2nc(-c3ccccn3)cs2)c1 | 110% (inactive)
31 | O=C(O)COc1ccc(-c2cssc2=S)cc1 | 99.5% (inactive)
32 | CCCN1CCN(c2ccc3nc(-c4ccc5nc(-c6ccc(OCC)cc6)[nH]c5c4)[nH]c3c2)CC1 | -67.6% (active)
33 | C=C1C(=O)O[C@H]2[C@H]1CC/C(COC(=O)/C=C\C(=O)NCc1ccc(Cn3c(=O)sn(CCCI)c3=O)cc1)=C\CC[C@@]1(C)O[C@@H]21 | -82.1% (active)
34 | CC/C(C)=C(\C)C(=O)O | 106% (inactive)
35 | COc1ccc2c(c1)c(-c1nc(-c3c[nH]c4ccncc34)cs1)cn2C | -60.8% (active)
36 | O=C(CNC(=O)c1cccc2ccccc12)Nc1ccccc1Oc1ccccc1 | 19.7% (inactive)
37 | Cc1ccc(S(=O)(=O)/C(=C\c2ccc(Cl)cc2)C(=O)c2ccccc2)cc1 | 105% (inactive)
38 | O=C(/C=C/c1cccc(Br)c1)c1cccc(OCCCCOc2cccc(C(=O)/C=C/c3cccc(Br)c3)c2)c1 | 102% (inactive)
39 | COc1ccc(NC(=O)c2ccc(NC3=C(c4ccc(Cl)cc4)C(=O)NC3=O)cc2)cc1 | 88.1% (inactive)
40 | O=C1/C(=C/c2ccccc2)CCc2nc3ccccc3c(/C=C/c3ccc(Cl)cc3)c21 | 83.5% (inactive)
